Compound activity deposited in PubChem by several laboratories.
Most compounds without a hit are left out; they make up all but 4.6% or so of the library.
ADAM10 inh – human ADAM10 inhibitors, primary screen, biochemical, QFRET, HTS; recombinant ADAM10, EDANS/DABCYL FRET peptide cleavage, 3 h; inhibition, % at 7 µM; 0.62% of 370,000 active; AID 720582, 2013;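 active = inhibition above a per-campaign cutoff equal to the mean of compounds falling between control-based bounds plus 3 SD, cut at about 20% in these data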
FAS TE block – FAS thioesterase domain inhibitors, primary screen, biochemical, fluorescence intensity, uHTS; 0.67% of 360,000 active; recombinant FAS-TE, OMFH fluorogenic substrate, fluorescence endpoint; Fatty acid synthase (Homo sapiens), P49327; AID 602261, 2012; inhibition, % at 15 µM;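 active = compounds whose normalised, plate-corrected inhibition of enzyme fluorescence in the single-dose primary screen is 50% or more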
NR3A LBD binder – binders of NR3A ligand-binding domain, primary screen, biophysical, differential scanning fluorimetry, uHTS; NR3A LBD differential scanning fluorimetry, Tm shift; 0% = protein alone, 100% = glycine-bound protein; Tm shift relative to glycine control, % at 25 µM; 2.5% of 340,000 active;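 active = melting temperature shift of at least 10% of the positive control shift, at one fixed dose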
ADAM17 inh – ADAM17 inhibitors, primary screen, biochemical, QFRET. Disintegrin and metalloproteinase domain-containing protein 17 (Homo sapiens), P78536. recombinant ADAM17, EDANS/DABCYL FRET peptide cleavage. inhibition, % at 6.95 µM. 0.83% of 370,000 active. AID 720648, 2013;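 active = inhibition above the mean of compounds lying between control limits plus 3 SD, set per campaign, cut at about 8.5% in these data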
proKLK7 act – proKLK7 zymogen activators, primary screen, biochemical, fluorescence intensity | purified proKLK7, EDANS-DABCYL substrate fluorescence; 100% is mature enzyme control, 0% vehicle | activation, % at 7 µM | Kallikrein-7 (Homo sapiens), P49862 | AID 652039, 2013 | 0.9% of 370,000 active;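 active = activation above the mean of all tested compounds plus 3 SD, computed per campaign excluding outliers beyond control limits, cut at about 13% in these data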
Target sequence (P49862 whole entry, looked up): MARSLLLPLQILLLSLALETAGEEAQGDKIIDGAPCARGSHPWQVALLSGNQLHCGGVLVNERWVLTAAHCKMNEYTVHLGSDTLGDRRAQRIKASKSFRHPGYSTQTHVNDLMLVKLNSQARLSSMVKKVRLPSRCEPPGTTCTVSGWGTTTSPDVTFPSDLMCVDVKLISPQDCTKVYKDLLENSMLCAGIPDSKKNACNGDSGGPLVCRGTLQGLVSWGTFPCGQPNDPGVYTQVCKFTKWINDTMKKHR
ADAM10 confirm – human ADAM10 inhibitors, confirmation, biochemical, QFRET, triplicate; shares compounds with ADAM10 inh; ADAM10 QFRET peptide cleavage, EDANS fluorescence; inhibition, % at 6.95 µM; 1% of 2,100 active; AID 743208, 2013;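 active = inhibition above about 20% chosen separately for each screening run, limit read from the data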
ADAM17 ctr – ADAM17 inhibitors, counter-screen for ADAM10 exosite inhibitor project, biochemical, QFRET, high throughput | shares compounds with ADAM10 inh | ADAM17 QFRET peptide cleavage, EDANS fluorescence | inhibition, % at 6.95 µM | 0.5% of 2,100 active | AID 743214, 2013;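 active = mean triplicate inhibition above the solvent-only control wells' mean plus 3 SD, cut at about 12% in these data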
Each line names hits and unclear results; the compound was inactive in the other large screens (follow-up assays come after a bar, where shown).

CC(C)CCNC(=O)C(c1ccc(O)cc1)N(Cc1cccs1)C(=O)C1COc2ccccc2O1 (stereo not given)	ADAM10 inh 22 | ADAM10 confirm inactive | ADAM17 ctr inactive
O=C(Nc1ccc2c(c1)N(Cc1ccccc1)C(=O)c1ccccc1S2)NC1CC1	ADAM10 inh 21 | ADAM10 confirm inactive | ADAM17 ctr inactive
Cc1cc(Cl)ccc1NC(=O)CN1CCC(C(O)(c2ccccc2)c2ccccc2)CC1	ADAM10 inh 26, ADAM17 inh 8.7 | ADAM10 confirm inactive | ADAM17 ctr inactive
C#CCNC(=O)C[C@H]1C[C@@]2(C(=O)OC)C(=C[C@H](COCc3ccccc3)O[C@@H]2C)N(Cc2ccc(Cl)cc2Cl)C1=O	none (no result: FAS TE block, NR3A LBD binder)
CCN(CC)S(=O)(=O)c1cc(NC(=O)C2CCN(c3ncnc4sc(C)c(C)c34)CC2)ccc1Cl	none
CCCCNC(=O)C1(C(=O)c2ccc(OC)cc2)CC(c2ccccn2)=NO1 (stereo not given)	none (no result: FAS TE block, NR3A LBD binder)
O=C(COc1ccc(Cl)cc1)NNC(=O)c1ccc2c(=O)n3c(nc2c1)CCC3	ADAM10 inh 81 | ADAM10 confirm inactive | ADAM17 ctr inactive
COc1ccc(NC(=S)NC23CN4CN(CN(C4)C2)C3)cc1	ADAM10 inh 83 | ADAM10 confirm inactive | ADAM17 ctr inactive
CCOC(=O)c1c(CN2CCN(c3ccccc3)CC2)oc2cc(Br)c(O)cc12	ADAM10 inh 21 | ADAM10 confirm inactive | ADAM17 ctr inactive
CC(C)Oc1ccc(Cl)cc1Nc1nc(NCCO)nc(N2CCCC2)n1	ADAM10 inh 21 | ADAM10 confirm inactive | ADAM17 ctr inactive
Cc1[nH]n(-c2ccc([N+](=O)[O-])cc2)c(=O)c1C=NCCN1CCN(C(=O)c2ccccc2)CC1	ADAM10 inh 21 | ADAM10 confirm inactive | ADAM17 ctr inactive
Cc1ccc(OC[C@@H](O)CN2CCC(C(O)(c3ccccc3)c3ccccc3)CC2)cc1	none (no result: FAS TE block, NR3A LBD binder)
Clc1ccccc1C1CC(c2ccccc2)Nc2ncnn21 (stereo not given)	ADAM10 inh 92 | ADAM10 confirm inactive | ADAM17 ctr inactive
CCNc1nc(NC(C)C)nc(SCCOc2ccc(C)cc2)n1	ADAM10 inh 24 | ADAM10 confirm inactive | ADAM17 ctr inactive
Cc1nc2cc(NC(=O)c3ccc(Cl)cc3)ccc2n1C	ADAM10 inh 23 | ADAM10 confirm inactive | ADAM17 ctr inactive
O=C(Nc1ccc(F)cc1)OCc1cn(Cc2cccc(F)c2F)nn1	none (no result: FAS TE block, NR3A LBD binder)
O=C(NC(Cc1c[nH]c2ccccc12)c1nnc2n1CCCCC2)c1ccccc1 (stereo not given)	none
O=C(Nc1ccccc1)c1ccc(-c2ccccc2Cl)o1	ADAM10 inh 20 | ADAM10 confirm inactive | ADAM17 ctr inactive
C=CCc1cccc(CNc2nc3ccccc3n2CC)c1O	ADAM10 inh 20 | ADAM10 confirm inactive | ADAM17 ctr inactive
CCOc1cccc(/C=N\NC(=O)Cc2cccs2)c1O	none (no result: FAS TE block, NR3A LBD binder)
CCCC/C=C1/[C@@H](C(C)C)N(Cc2ccc3c(c2)OCO3)C2=N[C@H](c3ccccc3)CC(=O)N21	none (no result: FAS TE block, NR3A LBD binder, proKLK7 act)
O=C(CSc1nc2ncccc2[nH]1)N1CCOCC1	none (no result: FAS TE block, NR3A LBD binder)
Cn1cc2ccc([N+](=O)[O-])cc2n1	none
CCn1cc(/C=C(\NC(=O)c2ccc(OC)cc2)C(=O)NCCCn2ccnc2)c2ccccc21	none (no result: NR3A LBD binder)
CCC[C@H]1[C@@H](NCC2CCCCC2)CC[C@@]23CCCN2C(=O)CCC[C@@H]13	none (no result: FAS TE block, NR3A LBD binder, proKLK7 act)
COc1ccc(CN2C[C@]3(C=C4CCCCC4n4c(=O)n(-c5ccccc5)c(=O)n43)N=C2NC(=O)c2ccccc2)c(OC)c1 (stereo not given in full)	ADAM10 inh 32 (no result: FAS TE block, NR3A LBD binder) | ADAM10 confirm inactive | ADAM17 ctr inactive
Cc1ccc2c(c1)C(CS(=O)(=O)NCc1ccccc1)NC2 (stereo not given)	none (no result: FAS TE block, NR3A LBD binder)
COc1ccccc1NC(=O)c1c(Nc2ccccc2F)sc(C(=O)Nc2cccc(Cl)c2)c1N	ADAM10 inh 27, NR3A LBD binder 29, ADAM17 inh 9.1 | ADAM10 confirm inactive | ADAM17 ctr inactive
Cc1[nH]c(N=Nc2ccccc2)nc1N=Nc1ccccc1	ADAM10 inh 21 | ADAM10 confirm inactive | ADAM17 ctr inactive
C=CCNC(=S)N(C)[C@H]1C[C@H]2c3cc(-c4ccccc4C)ccc3CCN2C[C@H]1[C@H](C)O	none (no result: FAS TE block, NR3A LBD binder)
Oc1ccc(F)cc1-c1cc(-c2ccc3c(c2)OCCO3)n[nH]1	ADAM10 inh 23 | ADAM10 confirm inactive | ADAM17 ctr inactive
O=C(Nc1ccc(S(=O)(=O)N2CCOCC2)cc1)c1cccs1	none
CCOC(=O)C1(C(=O)OCC)Cc2c([nH]c3ccccc23)[C@]2(N1)C(=O)N(C)c1ccc(Br)cc12	ADAM10 inh 25, ADAM17 inh 12 (no result: FAS TE block, NR3A LBD binder) | ADAM10 confirm inactive | ADAM17 ctr inactive
CCOC(=O)c1ccc(NC(=O)CSc2nnc(-c3cccc(C)c3)n2C)cc1	none (no result: FAS TE block, NR3A LBD binder)
O=C(CSc1nnc(-c2ccccc2F)n1Cc1ccco1)Nc1ccccc1-c1ccccc1	none (no result: FAS TE block, NR3A LBD binder)
Cc1noc(NS(=O)(=O)c2ccc(NC(=O)/C=C/c3ccc(Br)cc3)cc2)c1C	ADAM10 inh 22 | ADAM10 confirm inactive | ADAM17 ctr inactive
O=C(Nc1ccc(Cl)cc1)Nc1ccccc1NS(=O)(=O)c1cccs1	ADAM10 inh 23, NR3A LBD binder 30 | ADAM10 confirm inactive | ADAM17 ctr inactive
O=C(O)c1ccccc1NS(=O)(=O)c1cccc2cccnc12	ADAM10 inh 22 | ADAM10 confirm inactive | ADAM17 ctr inactive
CC(C)C(=O)NC(c1ccccc1)c1cc([N+](=O)[O-])c2cccnc2c1O (stereo not given)	ADAM10 inh 20 | ADAM10 confirm inactive | ADAM17 ctr inactive
Cc1cc2c(nc1C)CCCN2S(=O)(=O)c1ccccc1	none (no result: FAS TE block, NR3A LBD binder)
CC(=O)NC(=S)Nc1ccc(-c2nc3ccc(C)cc3s2)cc1	none
O=C(NCCNc1ccc([N+](=O)[O-])cc1C(F)(F)F)c1cccc(F)c1	ADAM10 inh 20 | ADAM10 confirm inactive | ADAM17 ctr inactive
COc1ccc([C@H]2CC(=O)C=C(c3ccc4[nH]ccc4c3)C2)cc1OC	none
Cc1cccc2sc(NC(=O)c3ccc(Cl)s3)nc12	none
